Tau ThT inhib: qHTS for Inhibitors of Tau Fibril Formation, Thioflavin T Binding | Microtubule-associated protein tau (Homo sapiens), P10636 | recombinant tau K18 P301L, heparin-induced fibrillization, ThT fluorescence | Potency, µM (top dose mostly 57.4 µM), for inactives: top-dose activity, negative = inhibition, hits mostly inhibitors | hit rate 2.1% among 270,000 | AID 1460, 2008; also: nearly all actives have a fitted effect of over 55% in size
Target sequence (P10636 561-689 P618L limits assumed): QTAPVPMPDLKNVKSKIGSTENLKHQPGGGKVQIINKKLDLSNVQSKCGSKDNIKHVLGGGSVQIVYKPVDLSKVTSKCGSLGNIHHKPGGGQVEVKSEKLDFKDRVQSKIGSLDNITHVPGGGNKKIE
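Heparin-induced (20 uM) aggregation of recombinant human K18 P301L tau, 15 uM unlabeled with 0.24 uM labeled, pH 7 acetate buffer, 6 hr at 37 C with compound. Fibrils quantified by 30 uM ThT fluorescence after 1 hr ambient incubation.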
Tau fluor counter: Counterscreen qHTS for Inhibitors of Tau Fibril Formation, Fluorescence Polarization; tau K18 P301L Alexa594 fluorescence, heparin fibrillization; Potency, µM (doses to about 57.7 µM), for inactives: at the highest dose activity change, negative = decrease; hit rate 0.93% among 280,000; AID 1463, 2008; also: nearly all actives have a fitted effect of over 55% in size
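Human tau K18 P301L (15 uM unlabeled, 0.24 uM Alexa 594-labeled) in 100 mM sodium acetate pH 7 with 20 uM heparin, 6 hr at 37 C. ThT 30 uM added, 1 hr ambient; Alexa 594 FP and total fluorescence read at 555/632 nm.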
Tau fibril FP: qHTS for Inhibitors of Tau Fibril Formation, Fluorescence Polarization. Potency, µM (top dose mostly 57.7 µM), without a hit: top-dose activity, negative = inhibition, usual class: inhibitors. hit rate 0.39% among 280,000. K18 P301L tau heparin fibrillization, Alexa594 FP, 6 h. Microtubule-associated protein tau (Homo sapiens), P10636; also: nearly all actives have a fitted effect of over 55% in size
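FP of Alexa 594-tau after heparin (20 uM) induction. Substrate: human K18 P301L, 15 uM unlabeled, 0.24 uM labeled. Buffer 100 mM sodium acetate pH 7. 6 hr, 37 C.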
TRb-SRC2 inh: qHTS for Inhibitors of the Interaction of Thyroid Hormone Receptor and Steroid Receptor Coregulator 2. TRbeta-SRC2 peptide binding, fluorescence polarization; receptor liganded with 1 µM T3. AID 1469, 2008. hit rate 0.065% among 280,000. Thyroid hormone receptor beta (Homo sapiens), P10828. Potency, µM (series often up to 106 µM), for inactives: top-dose activity change, negative = inhibition, most hits filed as inhibitors;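 also: plate controls were bound peptide for no effect and peptide without receptor for full effect; nearly all actives have a fitted effect of over 50% in size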
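Compounds were added to 0.6 uM TRb ligand-binding domain and 20 nM Texas Red-labeled SRC2 peptide in Tris buffer containing 1 uM T3, incubated 5 hr at ambient temperature, then read by fluorescence polarization.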
TexasRed fluor: Total Fluorescence Counterscreen for Inhibitors of the Interaction of Thyroid Hormone Receptor and Steroid Receptor Coregulator 2; TRb/SRC2 Texas Red total fluorescence interference; Potency, µM (series often up to 106 µM), for inactives: top-dose fluorescence change, negative = quenching; hit rate 0.29% among 280,000; AID 1479, 2009; active = well fitted curve in either direction with a large enough effect; inconclusive = small, poorly fitted or top-dose-only effect
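Human TRβ ligand-binding domain (0.6 uM) and Texas Red SRC2 peptide (20 nM) in Tris buffer with 1 uM T3 and 5% DMSO were incubated with pinned compound for 5 hr at ambient temperature. Total fluorescence was computed as S + 2P (555/632 nm).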
Active calls of the source: *; ? = inconclusive; nt = no result shown; [ ] = dose if it differs, or a comment. Compounds with a hit are over-represented: about 3% of the library has one in this group of screens. Unless noted, calls follow the shape of the dose curve; as a rule, active = well fitted curve in the direction sought with a large enough effect; inconclusive = small, poorly fitted or top-dose-only effect, or another doubt; inactive = no such curve, though single readings can be large; an effect the other way counts as inactive or inconclusive. Unless noted, % is scaled to controls: 0 for no effect and ±100 for the full control effect; potency is read from the fitted curve at half-maximal effect.

SMILES	Tau ThT inhib	Tau fluor counter	Tau fibril FP	TRb-SRC2 inh	TexasRed fluor
Cc1nc2ccc(N=NC3=C(O)CCCC3=O)cc2s1	13µM*	-14%	12%	1%	-5%
COC(=O)C1=C(CSc2nc3c(cc2C#N)CN(C)CC3)OC(N)=C(C#N)C1c1ccccc1F (stereo unspecified)	18µM*	?	?	-3%	-3%
COc1ccc(OC)c(Nc2cc(C(=O)NCCCN3CCOCC3)c3ccccc3n2)c1	-17%	-27%	12%	-2%	-1%
c1ccc(COC[C@@H]2CO2)cc1	nt	nt	nt	0%	-8%
COc1ccc(/C=N/NC(=O)c2cccc([N+](=O)[O-])c2)cc1OC(=O)c1ccccc1	-21%	11µM*[quencher]	-5%	-13%	0%
O=[N+]([O-])c1ccccc1N/N=C/c1cccc(O)c1O	?	-16%	6%	-2%	-5%
Cc1cc(=O)oc2cc(OCC(=O)N/N=C/c3cc([N+](=O)[O-])ccc3O)ccc12	3.5µM*	-19%	-7%	-4%	-2%
Cc1nn(CCCC(=O)Nc2cccc(F)c2)c(=O)c2c1sc1ccccc12	?	?	5%	5%	0%
OCC1OC(C#Cc2ccccc2)C=CC1OCc1ccccc1 (stereo unspecified)	-6%[11.5 µM]	-12%[11.6 µM]	-8%[11.6 µM]	5%[11.2 µM]	-3%[11.2 µM]
C[C@@H](NC(=O)CN(c1ccccc1)S(=O)(=O)N(C)C)c1ccccc1	4%	-1%	-1%	6%	4%
O=C(/C=C/c1ccc(S(=O)(=O)N2CCOCC2)cc1)NC(=S)Nc1ccc(N2CCOCC2)cc1	25µM*	?	7%	-12%	-2%
COc1ccc(SN=C2C(C)=CC(=O)C=C2C)cc1	2.8µM*	?	?	6%	-2%
CCOC(=O)c1c(C)oc2nc(C)nc(NCc3cccc(OC)c3)c12	-16%	-11%	2%	0%	-5%
CCN(CC)c1ccc(NC(=S)NC(=O)c2cccs2)cc1	6.3µM*	13µM*[quencher]	19%	-8%	-2%
Cc1ccc(Cl)cc1N(C)C(=O)c1noc2c1CCCCC2	-6%	-11%	-7%	-4%	-3%
Cc1ccc(N2CCN(S(=O)(=O)c3ccc4oc(=O)c5ncn(C)c5c4c3)CC2)c(C)c1	1%	0%	0%	0%	1%
CCN1CCCC1Cn1c(-c2ccccc2)nc2c(N(CCOC)CCOC)nc(C)nc21 (stereo unspecified)	4%	-1%	10%	0%	-2%
COC(=O)c1c(SCC(=O)Nc2ccccc2OC)[nH]c2ccccc2c1=O	14µM*	?	4%	15%	2%
Cc1cc(O)c(-c2cc(O)c(C)cc2O)cc1O	7.9µM*	?	14µM*	2%	-3%
Cc1cc(C)n2nc(CNC(=O)c3cccc(Cl)c3)nc2n1	-3%	-4%	9%	-9%	-1%
CCOc1ccc(NC(=O)c2ccc3nc(Cc4ccccc4)oc3c2)cc1	-15%	-25%	-12%	5%	1%
Cc1ccc(NC(=O)c2cnc(SCC(=O)N3CCOCC3)n(C)c2=O)cc1	?	-13%	-8%	-1%	-1%
O=C(O)c1ccc(N2CCCCC2)cc1	0%	2%	-4%	-14%	1%
CCN(CC)c1ccc(/C=C2/SC(=O)N(C(C)C)C2=O)o1	18µM*	-18%	-3%	0%	0%
CC1=C(C#N)C(=O)N(C2CCS(=O)(=O)C2)C(=O)/C1=C\c1ccc(C)o1 (stereo unspecified)	22µM*	?	?	5%	0%

High-throughput results: PubChem BioAssay, National Center for Advancing Translational Sciences (NCATS)
